Data from PubChem BioAssay (NCATS).
Inconclusive results are not listed. Calls of active or inactive are those of the source. Unless noted, the call rests on the fitted dose curve.

Columns and labels:
[1] = qHTS for Inhibitors of the Functional Ribonucleoprotein Complex (vRNP) of Lassa (LASV) Arenavirus: LASV Primary Screen - GLuc reporter signal (AID 1347082; calls by dose curve; tested in HEK293 reporter line; further: nearly all actives have a fitted effect of over 60% in size)
[2] = qHTS for Inhibitors of the Functional Ribonucleoprotein Complex (vRNP) of Lassa (LASV) Arenavirus: Viability assay - alamar blue signal for LASV Primary Screen (AID 1347083; calls by dose curve; tested in HEK293 reporter line; further: nearly all actives have a fitted effect of over 80% in size)
[3] = qHTS for Inhibitors of the Functional Ribonucleoprotein Complex (vRNP) of Lymphocytic Choriomeningitis Arenaviruses (LCMV): Viability assay - alamar blue signal for LCMV Primary Screen (AID 1347085; calls by dose curve; tested in HEK293 reporter line; further: nearly all actives have a fitted effect of over 80% in size)
[4] = target: Nucleoprotein (Lymphocytic choriomeningitis virus (strain Armstrong)) (UniProt P09992); assay: qHTS for Inhibitors of the Functional Ribonucleoprotein Complex (vRNP) of Lymphocytic Choriomeningitis Arenaviruses (LCMV): LCMV Primary Screen - GLuc reporter signal (AID 1347086); further: nearly all actives have a fitted effect of over 70% in size
[5] = VSVG counterscreen qHTS to identify inhibitors of SARS-CoV-2 cell entry (AID 1645847); further: nearly all actives have a fitted effect of over 65% in size
Outline: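 Counterscreen using VSV-G (not spike) pseudotyped MLV particles on ACE2-expressing Expi293F cells after 1 h compound preincubation; infection ran 48 h at 37 °C. Data normalized to VSV-G PP and bald-PP wells.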

Measured: Potency
Potency means the concentration at half of the fitted maximal effect.

Sequence of Nucleoprotein (Lymphocytic choriomeningitis virus (strain Armstrong)) (P09992 whole entry, looked up): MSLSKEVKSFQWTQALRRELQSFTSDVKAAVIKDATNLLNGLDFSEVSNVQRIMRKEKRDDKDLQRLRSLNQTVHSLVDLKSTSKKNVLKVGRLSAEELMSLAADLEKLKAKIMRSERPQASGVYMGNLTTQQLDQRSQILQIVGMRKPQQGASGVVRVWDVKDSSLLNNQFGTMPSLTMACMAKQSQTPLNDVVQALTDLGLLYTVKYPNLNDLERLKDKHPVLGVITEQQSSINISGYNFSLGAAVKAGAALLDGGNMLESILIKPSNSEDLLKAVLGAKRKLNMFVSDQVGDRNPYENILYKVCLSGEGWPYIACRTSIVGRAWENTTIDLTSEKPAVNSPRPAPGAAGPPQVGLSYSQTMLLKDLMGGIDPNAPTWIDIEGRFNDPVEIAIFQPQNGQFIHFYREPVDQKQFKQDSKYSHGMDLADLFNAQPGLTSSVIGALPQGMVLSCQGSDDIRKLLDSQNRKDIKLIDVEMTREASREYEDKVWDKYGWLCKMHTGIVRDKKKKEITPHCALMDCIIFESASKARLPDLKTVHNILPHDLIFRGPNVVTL

Cc1c(CN2CCN(S(C)(=O)=O)CC2)sc2c(N3CCOCC3)nc(-c3cnc(N)nc3)nc12
active: [1] 86.3 nM | [2] 43.2 nM | [3] 122 nM | [4] 96.8 nM | [5] 1210 nM
